Screens: PubChem BioAssay, National Center for Advancing Translational Sciences (NCATS)
nsP2pro inh: inhibitors of chikungunya virus nsP2 protease | 31,000 compounds, 1.1% hits | Potency, µM (highest dose often 24.9 µM), hits mostly inhibitors | FRET peptide cleavage, nsP2pro, fluorescence 1 h | Q8JUX6; further: nearly all actives have a fitted effect of over 60% in size
Target sequence (Q8JUX6 whole entry, looked up): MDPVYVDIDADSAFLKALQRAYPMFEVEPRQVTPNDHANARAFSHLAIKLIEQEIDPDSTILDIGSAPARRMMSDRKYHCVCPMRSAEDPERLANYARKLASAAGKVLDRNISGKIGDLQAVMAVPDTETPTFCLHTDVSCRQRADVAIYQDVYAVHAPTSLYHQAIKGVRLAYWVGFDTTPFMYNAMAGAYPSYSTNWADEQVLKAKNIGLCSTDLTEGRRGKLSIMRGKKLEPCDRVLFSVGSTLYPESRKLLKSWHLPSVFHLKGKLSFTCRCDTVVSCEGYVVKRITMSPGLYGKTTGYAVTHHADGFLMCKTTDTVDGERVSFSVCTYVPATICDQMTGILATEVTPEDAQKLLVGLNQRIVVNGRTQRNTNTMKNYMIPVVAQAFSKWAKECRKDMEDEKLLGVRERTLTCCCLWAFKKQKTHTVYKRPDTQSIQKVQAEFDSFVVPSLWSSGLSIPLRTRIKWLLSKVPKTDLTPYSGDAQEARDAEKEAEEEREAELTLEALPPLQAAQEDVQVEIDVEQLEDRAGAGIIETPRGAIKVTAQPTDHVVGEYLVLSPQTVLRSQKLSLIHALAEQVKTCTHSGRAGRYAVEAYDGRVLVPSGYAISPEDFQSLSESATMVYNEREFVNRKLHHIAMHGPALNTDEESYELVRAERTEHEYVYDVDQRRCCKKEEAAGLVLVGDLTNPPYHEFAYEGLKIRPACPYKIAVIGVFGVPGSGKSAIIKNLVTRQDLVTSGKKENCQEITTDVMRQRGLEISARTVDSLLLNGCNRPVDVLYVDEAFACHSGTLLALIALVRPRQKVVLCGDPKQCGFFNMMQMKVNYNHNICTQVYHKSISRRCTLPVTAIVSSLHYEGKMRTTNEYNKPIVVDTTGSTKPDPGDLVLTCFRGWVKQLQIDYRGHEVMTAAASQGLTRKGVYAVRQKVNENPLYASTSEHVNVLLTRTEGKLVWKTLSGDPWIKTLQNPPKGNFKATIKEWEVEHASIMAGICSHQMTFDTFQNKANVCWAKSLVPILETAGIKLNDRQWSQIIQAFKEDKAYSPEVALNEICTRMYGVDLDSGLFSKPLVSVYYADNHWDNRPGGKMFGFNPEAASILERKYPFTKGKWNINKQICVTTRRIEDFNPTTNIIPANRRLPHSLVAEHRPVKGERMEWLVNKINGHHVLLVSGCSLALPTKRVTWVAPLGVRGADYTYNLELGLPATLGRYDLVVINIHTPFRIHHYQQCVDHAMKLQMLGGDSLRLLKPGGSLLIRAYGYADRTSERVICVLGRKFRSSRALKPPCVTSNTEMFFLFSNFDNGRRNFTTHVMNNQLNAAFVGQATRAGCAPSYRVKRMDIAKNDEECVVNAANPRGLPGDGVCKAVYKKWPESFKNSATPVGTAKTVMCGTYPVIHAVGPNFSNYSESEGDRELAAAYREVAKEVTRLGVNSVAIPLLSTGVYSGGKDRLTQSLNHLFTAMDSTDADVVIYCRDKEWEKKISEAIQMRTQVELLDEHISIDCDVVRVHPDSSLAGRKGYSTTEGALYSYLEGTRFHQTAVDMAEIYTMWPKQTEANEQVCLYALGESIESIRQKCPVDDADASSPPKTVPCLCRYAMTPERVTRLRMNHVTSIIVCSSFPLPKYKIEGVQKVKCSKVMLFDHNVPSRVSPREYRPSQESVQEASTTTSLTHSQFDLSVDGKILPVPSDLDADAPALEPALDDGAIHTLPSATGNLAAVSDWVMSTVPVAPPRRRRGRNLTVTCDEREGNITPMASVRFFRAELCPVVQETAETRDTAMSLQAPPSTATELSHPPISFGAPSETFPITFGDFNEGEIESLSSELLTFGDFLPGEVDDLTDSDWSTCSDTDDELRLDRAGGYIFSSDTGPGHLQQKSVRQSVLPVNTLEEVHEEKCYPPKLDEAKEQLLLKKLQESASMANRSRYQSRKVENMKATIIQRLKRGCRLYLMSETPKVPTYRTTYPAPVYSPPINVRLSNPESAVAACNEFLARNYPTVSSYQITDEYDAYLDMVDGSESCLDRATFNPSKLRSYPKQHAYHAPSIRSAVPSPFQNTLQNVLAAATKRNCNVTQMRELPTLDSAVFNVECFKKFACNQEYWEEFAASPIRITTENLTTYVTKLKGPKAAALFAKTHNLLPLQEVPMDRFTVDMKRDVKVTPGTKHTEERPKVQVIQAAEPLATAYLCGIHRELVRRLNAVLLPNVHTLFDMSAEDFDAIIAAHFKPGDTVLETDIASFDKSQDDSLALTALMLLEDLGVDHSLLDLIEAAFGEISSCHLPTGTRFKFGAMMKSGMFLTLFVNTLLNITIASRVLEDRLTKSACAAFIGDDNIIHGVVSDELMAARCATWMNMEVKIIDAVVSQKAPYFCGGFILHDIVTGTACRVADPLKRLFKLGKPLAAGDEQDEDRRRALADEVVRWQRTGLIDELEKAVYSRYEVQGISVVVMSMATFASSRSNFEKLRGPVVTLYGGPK
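Purified recombinant nsP2pro (150 nM final) in 10 mM Tris-HCl pH 8.0 with 0.01% Tween 20 was preincubated 15 min at room temperature with compound (7 concentrations, up to 25 uM). FRET peptide 2 substrate (2.5 uM final) was then added; fluorescence was read after 1 h.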
nsP2 cell sec: secondary cell-based test for CHIKV nsP2 protease inhibitors; Potency, µM (top dose mostly 51.1 µM), hits mostly inhibitors; 450 compounds, 10% hits; cell-based CHIKV nsP2 protease reporter assay; shares compounds with nsP2pro inh; further: nearly all actives have a fitted effect of over 70% in size
CHIKV NSP2 FL: selectivity test for CHIKV nsP2 protease inhibitors: full-length NSP2. shares compounds with nsP2pro inh. Full-length CHIKV NSP2 protease enzymatic counterscreen. Potency, µM (highest dose often 50.7 µM), hits mostly inhibitors. 410 compounds, 39% hits; further: nearly all actives have a fitted effect of over 65% in size
Furin counterscr: inhibits human furin in a CHIKV nsP2 protease selectivity counterscreen; shares compounds with nsP2pro inh; Recombinant human furin enzymatic counterscreen, fluorogenic substrate; Potency, µM (highest dose often 50.6 µM), hits mostly inhibitors; 410 compounds, 6% hits; AID 1964102
nsP2 NS23 pep: nsP2pro inhibition on native NS2/3 peptide substrate; AID 1964103; 410 compounds, 34% hits; shares compounds with nsP2pro inh; Purified CHIKV nsP2 protease, endogenous NS2/3 peptide cleavage; Potency, µM (series often up to 51 µM), usual class: inhibitors; further: nearly all actives have a fitted effect of over 55% in size
Papain counter: inhibits papain in a CHIKV nsP2 protease selectivity counterscreen. AID 1964104. purified papain protease activity, enzymatic inhibition. shares compounds with nsP2pro inh. Potency, µM (highest dose often 51 µM), usual class: inhibitors. 410 compounds, 5% hits
nsP2pro confirm: CHIKV nsP2 protease inhibition, confirmatory qHTS; shares compounds with nsP2pro inh; CHIKV nsP2 protease enzymatic activity, qHTS; Potency, µM (titrated, usually from 25.5 µM), usual class: inhibitors; 410 compounds, 43% hits; AID 1964105; further: nearly all actives have a fitted effect of over 75% in size
HCV NS3 4A cs: inhibits HCV NS3/4A protease in an nsP2pro selectivity counterscreen; shares compounds with nsP2pro inh; HCV NS3/4A protease biochemical counterscreen; Potency, µM (doses to about 50.9 µM), usual class: inhibitors; 410 compounds, 20% hits; AID 1964106; further: nearly all actives have a fitted effect of over 55% in size
Large screens that a line does not name were inactive (follow-up assays come after a bar, where shown); ! = not confirmed by another sample. This excerpt belongs to a sample that is enriched for hits. The call rests on the fitted dose curve.

Cc1ccc(-c2cc(C(=O)N3CC[S+](=O)([O-])CC3)c3ccccc3n2)cc1C	none
Cc1cnc(-c2ccccc2C(C)C)nc1N(C)Cc1ccc(-c2cccnc2)cc1	none
CCOC(=O)C1CCN(C(=O)Cn2ncc3c4ccccc4n(C)c3c2=O)CC1	none
COc1ccc(NC(=O)CNS(=O)(=O)c2cccs2)c(OC)c1	none
C[C@@H]1O[C@@H](O[C@@H]2[C@@H](O)[C@H](O[C@H]3CC[C@@]4(C)C(CC[C@]5(C)C4CC=C4[C@@H]6CC(C)(C)CC[C@]6(C(=O)O[C@@H]6O[C@H](CO)[C@@H](O)[C@H](O)[C@H]6O)CC[C@]45C)C3(C)C)O[C@H](C(=O)O)[C@H]2O)[C@H](O)[C@H](O)[C@H]1O (stereo partly specified)	none
O=C(Nc1ccc(F)cc1)N[C@H]1[C@H](O)[C@@H](N2CCOCC2)[C@@H]2OC[C@H]1O2	none
O=C1c2ccccc2C(=O)c2oc(-c3ccccc3)nc21	nsP2pro inh 8.8µM | nsP2 cell sec inactive | CHIKV NSP2 FL inconclusive | Furin counterscr inactive | nsP2 NS23 pep inactive | Papain counter inactive | nsP2pro confirm inactive | HCV NS3 4A cs inactive
C=C(C(=O)OC)[C@]12O[C@@](C)(CC[C@@]3(O)/C(=C\C)C(=O)O[C@]3(C)C[C@@H]1OC(=O)C(CO)CN1CCCC1C(=O)O)CC2=O (stereo partly specified)	nsP2pro inh inconclusive | nsP2 cell sec inactive | CHIKV NSP2 FL 2.43µM | Furin counterscr inactive | nsP2 NS23 pep inconclusive | Papain counter inactive | nsP2pro confirm 2.11µM | HCV NS3 4A cs inconclusive
COc1ccc2[nH]cc(CCNC(=O)Nc3ccc(F)cc3)c2c1	none
Cc1ccc(-c2cc(C(=O)Nc3ccc(C(=O)O)cc3)c3ccccc3n2)cc1C	none
Cc1cc(CNS(=O)(=O)c2ccc3c(c2)CCN(C(=O)C(O)C(C)C)C3)no1 (stereo unspecified)	none
NCCS[As](SCCN)c1ccc(Nc2nc(N)nc(N)n2)cc1	none
O=C(c1ccc(Cl)s1)N1CCC2(COc3ncccc3S(=O)(=O)N2)C1 (stereo unspecified)	none
FC(F)(F)c1ccccc1-c1nc(NCC23CC4CC(CC(C4)C2)C3)c2ccccc2n1	none
Cn1ccc(C(=O)NCc2nnc3n2C(C(=O)NCC2CC2)CC3)n1 (stereo unspecified)	nsP2pro inh 7.9µM | nsP2 cell sec inactive | CHIKV NSP2 FL inconclusive | Furin counterscr inactive | nsP2 NS23 pep inconclusive | Papain counter inactive | nsP2pro confirm inconclusive | HCV NS3 4A cs 11µM
O=C(O[C@@H]1Cc2c(O)cc(O)cc2O[C@@H]1c1cc(O)c(O)c(O)c1)c1cc(O)c(O)c(O)c1	nsP2pro inh 4.4µM! | nsP2 cell sec inactive | CHIKV NSP2 FL inconclusive | Furin counterscr inconclusive | nsP2 NS23 pep 5.8µM | Papain counter inconclusive | nsP2pro confirm 4.5µM | HCV NS3 4A cs inconclusive
CCOC(=O)C1CCN(c2ccc(NCc3ccc(-c4ccc(C#N)cc4)o3)cc2)CC1	nsP2pro inh 4.5µM | nsP2 cell sec 21µM | CHIKV NSP2 FL inconclusive | Furin counterscr inactive | nsP2 NS23 pep inconclusive | Papain counter inactive | nsP2pro confirm inactive | HCV NS3 4A cs 3.7µM
CC(=O)N1CCN(C(=S)Nc2cc(C)ccn2)CC1	none
Nc1nc2c(s1)CCN(Cc1ccc(Cl)cc1)CC2	nsP2pro inh 8.81µM | nsP2 cell sec inactive | CHIKV NSP2 FL inactive | Furin counterscr inactive | nsP2 NS23 pep inactive | Papain counter inactive | nsP2pro confirm inconclusive | HCV NS3 4A cs inactive
CNC[C@H](O)c1cccc(O)c1	none
COc1ccc(S(=O)(=O)N2CCN(S(=O)(=O)c3ccc(OC)cc3)CC2)cc1	none
CC(=O)O[C@@H]1[C@@H](CO)O[C@@](CO)(O[C@H]2O[C@H](COC(=O)/C=C/c3ccccc3)[C@@H](O)[C@H](O)[C@H]2O)[C@H]1O	none
Cc1ccccc1C(=O)N1CCCN(c2ccc3nnc(-c4ccccc4)n3n2)CC1	none
CC1(C)CCCC2(C)C=C(C(=O)O)C(O)CC12 (stereo unspecified)	none
CCc1n[nH]c(CC2CCN(C(=O)C3CC3)CC2)n1	none
CCOc1cc(S(=O)(=O)n2ccnc2C(C)C)ccc1Cl	nsP2pro inh 8.91µM | nsP2 cell sec inactive | CHIKV NSP2 FL 16.3µM | Furin counterscr inactive | nsP2 NS23 pep inconclusive | Papain counter inactive | nsP2pro confirm inconclusive | HCV NS3 4A cs 9.19µM
O=C(C1CCOCC1)N1CCC(c2nc(C3CCOCC3)no2)CC1	none
O=C(O)c1cc(O)c2c(c1)[O][Bi][O]2	none
COc1ccc(C23CCC(=O)C=C2N(C)CC3)cc1OC (stereo unspecified)	none
O=C(c1cn(CCC2CCCCC2)nn1)N1CCN(C(=O)c2ccco2)CC1	none
CC(C)CCC[C@@H](C)[C@H]1CC[C@H]2[C@@H]3CC=C4C[C@@H](O)CC[C@]4(C)[C@@H]3CC[C@]12C	none
CCCOc1nccnc1NC1CCN(C(=O)c2cccnc2)CC1	none
O=C(CCCc1ccccc1)N1CCCCCC1c1nc(C2CC2)no1 (stereo unspecified)	none
O=C(Nc1ccccc1)NC1CCCN(c2ccc3nnc(-c4ccccc4)n3n2)C1 (stereo unspecified)	none
CCS(=O)(=O)N1CCC(Oc2cccc(C(=O)NCc3ccccn3)c2)CC1	none
S=C(NC1CCCCC1)N[C@H]1CO[C@H]2[C@@H]1OC[C@@H]2n1nnnc1-c1ccc2c(c1)OCO2	none
CC(C)(C)OC(=O)N1CCN(c2ccc(NCc3ccc4c(c3)OCO4)cc2)CC1	nsP2pro inh inconclusive | nsP2 cell sec 6.51µM | CHIKV NSP2 FL inactive | Furin counterscr inactive | nsP2 NS23 pep inactive | Papain counter inactive | nsP2pro confirm inactive | HCV NS3 4A cs inactive
O=C1CCCCC(C(=O)N2CC=C(c3ccccc3)CC2)N1 (stereo unspecified)	none
Nc1ccccc1OC1=NS(=O)(=O)c2ccccc21	nsP2pro inh 10µM | nsP2 cell sec inactive | CHIKV NSP2 FL inconclusive | Furin counterscr inactive | nsP2 NS23 pep inactive | Papain counter inactive | nsP2pro confirm inactive | HCV NS3 4A cs inactive
CC(C)(C)OC(=O)N1CCN(c2ccc(NCc3ccc(-c4ccc(C(C)(C)C)cc4)o3)cc2)CC1	none
Cn1nnc(-c2ccc(-c3ccc(N4C[C@H](COP(=O)(O)O)OC4=O)cc3F)cn2)n1	none
Cc1ccc(Cn2nc(C(=O)N[C@@H]3C(C)(C)[C@@H]4CC[C@@]3(C)C4)cc2-c2ccc(Cl)c(C)c2)cc1	none
CCCCOc1ccc(C(=O)Nc2ccc3c(c2)CCCN3C(=O)c2cccs2)cc1	none
CN1Cc2ccccc2NC(=O)C12CCNC2 (stereo unspecified)	none
O=C1NS(=O)(=O)C(c2ccccc2)C1c1ccccc1 (stereo unspecified)	none
